Assay results published in the supplement of paper PMC11732987, “Enantioselective OTUD7B fragment discovery through chemoproteomics screening and high-throughput optimisation” (Communications Chemistry, 2025).

Legend:
Test in all cases: log2 ratio of Biotin-Ahx-Ub-VS probe labelling (fragment/DMSO); higher = less target engagement (more negative = stronger competition), active = hit call of the paper (q ≤ 0.05, log2 ratio ≤ -1)
Conditions in all cases: compound concentration: 200 uM; treatment time: 3 h
USP19 = biological target: T1, USP19 (UniProt O94966)
T1 sequence (whole entry): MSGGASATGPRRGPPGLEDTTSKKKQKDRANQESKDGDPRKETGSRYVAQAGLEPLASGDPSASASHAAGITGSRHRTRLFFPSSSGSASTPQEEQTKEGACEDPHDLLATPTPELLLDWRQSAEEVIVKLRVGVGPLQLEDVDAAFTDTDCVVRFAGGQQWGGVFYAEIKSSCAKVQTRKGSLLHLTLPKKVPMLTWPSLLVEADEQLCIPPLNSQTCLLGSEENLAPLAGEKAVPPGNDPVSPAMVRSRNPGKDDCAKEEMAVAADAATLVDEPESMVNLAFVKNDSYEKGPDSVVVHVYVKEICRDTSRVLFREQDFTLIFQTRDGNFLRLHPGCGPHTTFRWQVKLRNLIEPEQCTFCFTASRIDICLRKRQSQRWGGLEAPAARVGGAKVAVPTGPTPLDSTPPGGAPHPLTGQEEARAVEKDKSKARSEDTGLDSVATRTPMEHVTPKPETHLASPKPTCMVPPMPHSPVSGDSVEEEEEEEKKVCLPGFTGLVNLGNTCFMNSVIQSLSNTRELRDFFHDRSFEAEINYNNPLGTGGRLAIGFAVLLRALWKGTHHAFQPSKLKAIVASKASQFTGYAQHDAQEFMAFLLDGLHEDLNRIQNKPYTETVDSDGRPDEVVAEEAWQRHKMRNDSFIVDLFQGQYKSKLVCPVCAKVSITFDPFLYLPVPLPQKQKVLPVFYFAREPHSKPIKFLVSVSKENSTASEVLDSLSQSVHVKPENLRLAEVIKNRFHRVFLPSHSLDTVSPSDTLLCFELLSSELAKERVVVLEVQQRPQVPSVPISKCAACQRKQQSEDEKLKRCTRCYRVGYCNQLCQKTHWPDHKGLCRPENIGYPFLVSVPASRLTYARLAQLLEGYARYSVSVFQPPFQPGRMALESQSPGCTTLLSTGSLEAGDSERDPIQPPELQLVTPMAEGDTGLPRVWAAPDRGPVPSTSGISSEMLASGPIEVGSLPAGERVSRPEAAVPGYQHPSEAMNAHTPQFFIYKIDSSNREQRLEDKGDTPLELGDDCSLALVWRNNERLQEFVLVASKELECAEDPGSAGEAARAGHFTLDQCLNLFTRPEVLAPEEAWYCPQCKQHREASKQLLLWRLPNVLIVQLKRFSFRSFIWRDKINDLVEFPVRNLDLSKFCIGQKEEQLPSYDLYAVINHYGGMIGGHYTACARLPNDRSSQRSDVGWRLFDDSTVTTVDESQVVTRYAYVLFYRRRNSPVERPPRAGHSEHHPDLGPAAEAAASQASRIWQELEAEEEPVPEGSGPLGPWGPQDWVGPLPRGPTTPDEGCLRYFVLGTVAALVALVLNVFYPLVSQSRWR
How it was run: (§1)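 HEK293T lysate in Tris/CHAPS/IGEPAL buffer with protease inhibitors (495 µg per sample) was given fragment at 200 µM or vehicle for 3 h, in triplicate. It then received Biotin-Ahx-Ub-VS at 0.5 µM final for 1 h. Labelled DUBs were NeutrAvidin-enriched, digested with LysC and trypsin, and run by diaPASEF LC-MS/MS. Values are average log2 fragment/vehicle ratios by unpaired t-test on global-median-normalised Spectronaut quantities of proteins with ≥2 unique peptides.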

USP22 = biological target: T2, USP22 (UniProt Q9UPT9)
T2 sequence (whole entry): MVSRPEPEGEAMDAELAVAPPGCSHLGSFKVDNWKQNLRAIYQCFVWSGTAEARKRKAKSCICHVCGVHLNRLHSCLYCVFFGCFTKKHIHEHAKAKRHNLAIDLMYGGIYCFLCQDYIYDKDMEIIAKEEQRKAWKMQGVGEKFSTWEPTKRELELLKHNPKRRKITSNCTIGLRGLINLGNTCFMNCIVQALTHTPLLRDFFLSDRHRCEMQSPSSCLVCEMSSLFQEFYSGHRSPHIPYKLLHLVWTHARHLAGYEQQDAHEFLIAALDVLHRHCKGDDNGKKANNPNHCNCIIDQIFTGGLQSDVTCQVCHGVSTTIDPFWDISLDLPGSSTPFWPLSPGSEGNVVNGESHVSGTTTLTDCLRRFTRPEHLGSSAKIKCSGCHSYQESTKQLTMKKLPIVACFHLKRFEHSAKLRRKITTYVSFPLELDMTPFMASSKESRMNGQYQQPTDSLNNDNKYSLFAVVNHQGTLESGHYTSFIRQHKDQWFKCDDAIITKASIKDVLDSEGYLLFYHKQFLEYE
How it was run: as §1

USP24 = USP24 (UniProt Q9UPU5)
Chain of USP24 (Q9UPU5 whole entry): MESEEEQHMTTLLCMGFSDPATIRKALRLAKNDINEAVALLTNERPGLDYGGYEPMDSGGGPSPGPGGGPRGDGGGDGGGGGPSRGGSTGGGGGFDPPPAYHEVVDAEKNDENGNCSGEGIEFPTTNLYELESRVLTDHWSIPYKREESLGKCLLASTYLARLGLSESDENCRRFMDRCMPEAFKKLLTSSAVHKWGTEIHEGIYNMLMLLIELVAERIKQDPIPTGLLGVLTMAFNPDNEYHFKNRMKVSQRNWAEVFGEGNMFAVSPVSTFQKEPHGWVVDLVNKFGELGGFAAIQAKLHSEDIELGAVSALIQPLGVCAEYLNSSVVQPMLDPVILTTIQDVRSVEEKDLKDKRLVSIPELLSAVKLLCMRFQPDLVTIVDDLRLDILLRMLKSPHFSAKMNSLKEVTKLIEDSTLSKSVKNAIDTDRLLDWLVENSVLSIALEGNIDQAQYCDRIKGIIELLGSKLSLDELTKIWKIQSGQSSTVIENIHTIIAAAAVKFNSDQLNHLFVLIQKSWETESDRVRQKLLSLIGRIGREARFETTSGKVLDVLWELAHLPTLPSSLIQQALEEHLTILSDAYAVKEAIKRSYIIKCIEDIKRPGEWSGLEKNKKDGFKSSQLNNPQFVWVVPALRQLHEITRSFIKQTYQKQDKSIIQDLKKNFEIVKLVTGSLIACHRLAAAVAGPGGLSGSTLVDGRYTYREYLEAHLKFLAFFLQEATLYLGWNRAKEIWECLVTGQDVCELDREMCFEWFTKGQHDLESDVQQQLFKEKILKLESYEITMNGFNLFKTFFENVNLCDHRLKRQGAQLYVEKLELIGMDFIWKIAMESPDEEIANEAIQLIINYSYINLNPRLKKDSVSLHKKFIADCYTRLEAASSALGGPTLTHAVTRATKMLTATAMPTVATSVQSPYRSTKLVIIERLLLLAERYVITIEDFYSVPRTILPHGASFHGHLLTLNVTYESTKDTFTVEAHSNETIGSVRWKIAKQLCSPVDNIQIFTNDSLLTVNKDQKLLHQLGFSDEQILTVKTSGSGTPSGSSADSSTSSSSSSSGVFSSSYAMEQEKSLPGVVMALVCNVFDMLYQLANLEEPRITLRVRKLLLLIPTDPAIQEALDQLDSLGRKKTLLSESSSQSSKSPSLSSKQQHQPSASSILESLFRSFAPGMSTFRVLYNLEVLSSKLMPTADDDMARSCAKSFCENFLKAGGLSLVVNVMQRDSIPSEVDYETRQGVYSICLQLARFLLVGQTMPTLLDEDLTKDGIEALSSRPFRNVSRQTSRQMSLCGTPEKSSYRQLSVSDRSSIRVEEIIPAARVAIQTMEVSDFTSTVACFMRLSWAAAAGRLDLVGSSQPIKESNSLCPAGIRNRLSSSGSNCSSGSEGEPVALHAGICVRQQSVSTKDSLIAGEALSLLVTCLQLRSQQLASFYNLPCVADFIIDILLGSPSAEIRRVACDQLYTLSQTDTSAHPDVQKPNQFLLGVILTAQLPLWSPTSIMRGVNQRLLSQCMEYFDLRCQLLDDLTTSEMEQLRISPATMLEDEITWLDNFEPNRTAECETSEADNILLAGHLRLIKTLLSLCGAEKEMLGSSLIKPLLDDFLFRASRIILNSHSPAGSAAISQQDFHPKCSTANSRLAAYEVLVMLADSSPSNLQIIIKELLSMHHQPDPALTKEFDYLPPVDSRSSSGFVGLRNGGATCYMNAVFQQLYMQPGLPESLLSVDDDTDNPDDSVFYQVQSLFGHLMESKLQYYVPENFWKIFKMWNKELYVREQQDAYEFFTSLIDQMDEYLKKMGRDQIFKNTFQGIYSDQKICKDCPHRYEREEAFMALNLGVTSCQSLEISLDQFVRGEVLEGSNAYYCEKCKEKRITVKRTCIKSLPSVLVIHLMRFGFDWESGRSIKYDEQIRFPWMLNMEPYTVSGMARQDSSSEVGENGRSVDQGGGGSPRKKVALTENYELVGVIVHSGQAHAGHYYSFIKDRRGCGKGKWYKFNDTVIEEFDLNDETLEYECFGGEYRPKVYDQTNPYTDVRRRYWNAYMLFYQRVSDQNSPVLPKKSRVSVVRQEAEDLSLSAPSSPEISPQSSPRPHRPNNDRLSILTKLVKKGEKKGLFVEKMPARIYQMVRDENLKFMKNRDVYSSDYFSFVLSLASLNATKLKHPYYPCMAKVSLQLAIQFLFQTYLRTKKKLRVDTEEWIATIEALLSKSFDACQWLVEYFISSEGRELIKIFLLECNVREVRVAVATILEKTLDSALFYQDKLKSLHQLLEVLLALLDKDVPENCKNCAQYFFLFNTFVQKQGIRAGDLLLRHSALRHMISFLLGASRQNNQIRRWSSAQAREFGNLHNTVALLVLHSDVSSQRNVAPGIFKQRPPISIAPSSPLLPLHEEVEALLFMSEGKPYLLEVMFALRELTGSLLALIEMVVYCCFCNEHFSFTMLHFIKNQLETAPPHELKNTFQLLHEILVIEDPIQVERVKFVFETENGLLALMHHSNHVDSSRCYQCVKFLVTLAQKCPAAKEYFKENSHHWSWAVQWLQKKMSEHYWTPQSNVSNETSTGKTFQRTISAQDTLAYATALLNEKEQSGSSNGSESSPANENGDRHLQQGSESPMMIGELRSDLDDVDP
How it was run: as §1

USP25 = biological target: T3, USP25 (UniProt Q9UHP3)
T3 sequence (whole entry): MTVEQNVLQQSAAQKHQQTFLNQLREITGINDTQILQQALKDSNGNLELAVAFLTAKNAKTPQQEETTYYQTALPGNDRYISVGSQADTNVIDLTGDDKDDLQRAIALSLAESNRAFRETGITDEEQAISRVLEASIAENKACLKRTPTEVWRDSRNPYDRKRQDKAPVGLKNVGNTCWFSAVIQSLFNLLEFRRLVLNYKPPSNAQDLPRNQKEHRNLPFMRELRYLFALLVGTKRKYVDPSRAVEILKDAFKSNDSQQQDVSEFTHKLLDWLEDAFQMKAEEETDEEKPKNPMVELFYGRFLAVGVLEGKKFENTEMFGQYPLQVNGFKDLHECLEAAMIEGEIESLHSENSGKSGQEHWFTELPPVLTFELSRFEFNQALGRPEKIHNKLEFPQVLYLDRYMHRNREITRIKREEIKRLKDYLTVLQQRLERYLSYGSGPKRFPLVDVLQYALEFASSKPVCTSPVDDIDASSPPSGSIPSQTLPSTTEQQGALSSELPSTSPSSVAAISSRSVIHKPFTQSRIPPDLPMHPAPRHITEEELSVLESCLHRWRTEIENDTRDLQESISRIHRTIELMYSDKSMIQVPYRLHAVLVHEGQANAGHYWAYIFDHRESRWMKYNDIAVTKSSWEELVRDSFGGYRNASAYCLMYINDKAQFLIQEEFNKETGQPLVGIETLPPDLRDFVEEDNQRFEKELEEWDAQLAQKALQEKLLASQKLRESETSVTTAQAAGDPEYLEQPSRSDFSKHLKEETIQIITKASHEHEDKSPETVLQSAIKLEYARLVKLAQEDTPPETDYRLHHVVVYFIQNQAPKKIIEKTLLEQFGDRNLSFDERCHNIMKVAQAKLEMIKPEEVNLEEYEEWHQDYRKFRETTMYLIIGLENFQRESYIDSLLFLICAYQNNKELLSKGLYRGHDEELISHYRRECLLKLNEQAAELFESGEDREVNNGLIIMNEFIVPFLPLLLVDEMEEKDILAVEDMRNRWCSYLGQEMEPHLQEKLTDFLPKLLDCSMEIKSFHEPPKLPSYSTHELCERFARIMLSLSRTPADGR
How it was run: as §1

USP28 = biological target: T4, USP28 (UniProt Q96RU2)
T4 sequence (whole entry): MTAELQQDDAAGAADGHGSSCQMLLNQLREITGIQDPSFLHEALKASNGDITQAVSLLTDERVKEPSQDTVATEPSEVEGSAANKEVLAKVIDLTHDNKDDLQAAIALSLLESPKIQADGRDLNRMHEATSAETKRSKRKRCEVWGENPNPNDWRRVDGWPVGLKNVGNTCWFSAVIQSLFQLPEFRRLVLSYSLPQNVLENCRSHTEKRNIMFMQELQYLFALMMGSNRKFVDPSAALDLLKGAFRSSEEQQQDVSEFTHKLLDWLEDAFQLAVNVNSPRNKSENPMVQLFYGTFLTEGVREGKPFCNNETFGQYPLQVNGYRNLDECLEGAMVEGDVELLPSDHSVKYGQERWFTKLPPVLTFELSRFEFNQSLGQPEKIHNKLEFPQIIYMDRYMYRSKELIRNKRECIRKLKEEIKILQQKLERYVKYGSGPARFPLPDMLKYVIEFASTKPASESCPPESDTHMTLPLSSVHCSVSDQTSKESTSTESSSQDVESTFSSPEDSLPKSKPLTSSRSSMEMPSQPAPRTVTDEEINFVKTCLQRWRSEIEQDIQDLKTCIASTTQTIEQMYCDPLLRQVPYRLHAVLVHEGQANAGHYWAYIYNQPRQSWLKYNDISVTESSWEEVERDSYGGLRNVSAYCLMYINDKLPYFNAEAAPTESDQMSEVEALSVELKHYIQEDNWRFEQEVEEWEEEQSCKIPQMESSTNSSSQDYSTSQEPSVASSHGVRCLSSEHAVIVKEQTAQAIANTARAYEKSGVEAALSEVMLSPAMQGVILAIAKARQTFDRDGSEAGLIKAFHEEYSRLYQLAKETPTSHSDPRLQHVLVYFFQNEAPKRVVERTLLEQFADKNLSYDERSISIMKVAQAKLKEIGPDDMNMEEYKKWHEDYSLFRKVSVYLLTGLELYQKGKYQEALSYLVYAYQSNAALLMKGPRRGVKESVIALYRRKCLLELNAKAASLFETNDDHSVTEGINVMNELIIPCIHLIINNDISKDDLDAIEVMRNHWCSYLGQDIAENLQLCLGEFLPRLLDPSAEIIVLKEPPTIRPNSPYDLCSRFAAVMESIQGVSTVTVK
How it was run: as §1

Measured: log2 ratio of Biotin-Ahx-Ub-VS probe labelling

Cl.Cn1nc2c(c1CNC(=O)CCl)CCCC2
inactive: USP19 0.00104 | USP22 -0.0746 | USP24 -0.0442 | USP25 -0.147 | USP28 -0.325
